Only some compounds are listed: those with a hit (about 2.6% of all), similar ones and a draw of the others.
LMP1 NFkB inh: reduces LMP1-driven NF-kappaB luciferase signal | LMP1-induced NF-kappaB luciferase reporter cells, luminescence | inhibition, % at 12.5 µM | hit rate 0.69% among 350,000 | AID 504558; in the data active means inhibition above about 41%;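 further: 0% = neutral control wells and 100% = reference inhibitor control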
TWEAK-Fn14 inh: blocks TWEAK-Fn14 interaction in a reporter cell assay. TWEAK-stimulated Fn14 reporter cells, luciferase luminescence, 8 h. inhibition, % at 10 µM. hit rate 2% among 360,000. AID 1159606; in the data active means inhibition above about 50%
TROY NFkB inh: blocks TROY-dependent signaling in reporter cells. Q293 LMP1-TROYcd NF-kB luciferase reporter, 4 h. hit rate 0.98% among 360,000. inhibition, % at 10 µM;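 active means compounds whose plate-normalised and pattern-corrected inhibition of the luciferase reporter signal at the single screening dose is 50% or more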
aDG glyco up: increases alpha dystroglycan glycosylation; Pro5-aDG cells, alpha-DG glycosylation AlphaScreen (IIH6); 0% Pro5, 100% B10-LARGE cell signal; activation, % at 10 µM; hit rate 0.22% among 360,000;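 active means activation of at least 8% versus controls, or a plate z-score of at least 8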;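 further: Pro5 are CHO cells carrying HIG-tagged alpha-DG that lacks glycosylation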
HSP90 refold inh: HSP90 refolding inhibition in rabbit reticulocyte lysate | luciferase refolding luminescence, 3 h | inhibition, % at 5.6 µM | hit rate 0.91% among 290,000 | AID 1789;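 active means inhibition above the screen-wide mean plus 3 SD, computed separately per campaign, cut at about 16% in these data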;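 further: 0% = DMSO wells and 100% = 60 µM geldanamycin wells; inhibitors lower the luminescence because luciferase stays unfolded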
LGR2 antag: blocks bursicon-induced cAMP signaling via Drosophila LGR2 | inhibition, % at 9.99 µM | hit rate 0.35% among 380,000 | HEK293 LGR2, CRE-luciferase, bursicon-stimulated, 4 h;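 active means drop in luminescence signal, shown as inhibition above about 50% in the replicate tests, limit read from the data, passing the limit was not always enough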;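 further: agonist challenge used bursicon conditioned medium at about half maximal strength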
* hit, by the source's call; ? = inconclusive; / = not tested or not shown.

SMILES	LMP1 NFkB inh	TWEAK-Fn14 inh	TROY NFkB inh	aDG glyco up	HSP90 refold inh	LGR2 antag
CCOC(=O)CSc1nnc(NC(=O)c2cc([N+](=O)[O-])cc([N+](=O)[O-])c2)s1	-6	85*	66*	0	4	-1
Cc1ccnc(N/C=C(/NC(=O)c2ccccc2)C(=O)NN)n1	5	-5	8	0	-3	-28
CCCCOc1ccc(N=Cc2ccc[nH]2)cc1	-5	67*	73*	0	-5	1
COc1cccc(-c2ccc3ncnc(NCc4cccs4)c3c2)c1	4	69*	44	0	/	11
Cc1ccc(NC(=O)C2CCN(S(=O)(=O)c3c(C)noc3/C=C/N(C)C)CC2)cc1	1	7	19	0	-3	8
Cc1cc2nc(-c3ccc[nH]c3=O)n(Cc3ccc(F)cc3)c2cc1C	-7	-9	-32	0	-3	-6
C[C@H](CO)N1C[C@H](C)[C@@H](CN(C)S(=O)(=O)c2ccc(F)cc2)Oc2ccc(NS(C)(=O)=O)cc2CC1=O	/	/	/	/	/	-26
CNC[C@@H]1Oc2cc(-c3cncnc3)ccc2S(=O)(=O)N([C@H](C)CO)C[C@H]1C	/	/	/	/	/	-5
O=C(N/N=C/c1c(O)ccc2ccccc12)c1cccnc1	51*	-5	1	1	-6	0
O=C(NC1CCCC1)C(c1ccccc1)N(Cc1cccnc1)C(=O)Cc1cccs1 (stereo not drawn)	-5	14	8	0	0	9
Cc1cc(CN2CCCCC2)oc1C(=O)O	-4	6	5	0	-3	8
O=C(C1CC(=O)N(c2ccc3c(c2)OCCO3)C1)N1CCN(S(=O)(=O)c2cccc(F)c2)CC1 (stereo not drawn)	-1	18	1	0	/	-7
COC(=O)COc1ccc(S(=O)(=O)Nc2ccc3c(c2)OCCO3)cc1C	10	56*	56*	0	0	9
C[C@@H](NC(=O)C[C@@H]1C=C[C@H](NS(=O)(=O)c2cccc(F)c2)[C@H](CO)O1)c1ccccc1	/	/	/	/	/	14
COc1ccc(N2CCN(c3ncnc4c3cnn4-c3ccc(C)cc3C)CC2)cc1	12	68*	44	2	0	5
N#Cc1cc([N+](=O)[O-])ccc1N1CCN(c2ccccc2O)CC1	5	-25	-18	0	-1	-27
c1ccc(-c2cn3nc(-c4ccccc4)c(-c4ccccc4)nc3n2)cc1	4	-19	-17	0	0	/
O=C(c1ccco1)N(CCC(c1ccccc1)c1ccco1)Cc1ccco1 (stereo not drawn)	2	16	-24	0	-3	/
Cc1ccc(S(=O)(=O)NCc2ccncc2)c(C)c1C	4	26	0	7.2*	-2	5
COc1ccc(C(=O)NNc2ccccc2)cc1	-15	5	-8	0	-4	0
Cc1c(C(c2cccc([N+](=O)[O-])c2O)c2c(C)n(C)n(-c3ccccc3)c2=O)c(=O)n(-c2ccccc2)n1C	-1	-12	7	0	2	/
Cc1ccc(Nc2nc(-c3sc(C)nc3C)cs2)cc1	29	19	-8	0	-1	-39
CC(C)(C)c1cc[n+](C2=C([O-])c3ccccc3C(=O)/C2=N\S(=O)(=O)c2cccs2)cc1	/	84*	70*	3.9*	9	26
CC(=O)Nc1ccc2nc(NC(=O)c3cccs3)sc2c1	11	40	-13	0	8	12
Cc1cc(C(=O)CSc2nnc(-c3cccs3)n2Cc2ccccc2)c(C)n1C	-1	11	-17	1	1	/
SMILES	LMP1 NFkB inh	TWEAK-Fn14 inh	TROY NFkB inh	aDG glyco up	HSP90 refold inh	LGR2 antag
CCOC(=O)N1CCN(c2ncnc3c2[nH]c2ccc(F)cc23)CC1	38	38	42	5.9*	0	/
COc1ccccc1-c1ccc(OCCCN2CCC(C(O)(c3ccccc3)c3ccccc3)CC2)cc1	/	/	/	/	/	62*
C[C@@H]1CN([C@H](C)CO)C(=O)Cc2cc(NC(=O)c3ccncc3)ccc2O[C@@H]1CN(C)C(=O)Nc1ccccc1	/	/	/	/	/	-11
CCOC(=O)c1cccc(Nc2nc(-c3cccnc3)nc3ccccc23)c1	12	69*	37	-1	-3	/
C[C@@H]1CN([C@H](C)CO)C(=O)c2cc(NS(=O)(=O)c3ccc(Cl)cc3)ccc2O[C@H]1CN(C)C(=O)Nc1ccc2c(c1)OCO2	/	/	/	/	/	-4
O=C(O)c1ccc(N/N=C/c2ccc(F)c(F)c2)cc1	-2	67*	14	0	9	/
Cc1cc(C)cc(NC(=O)Nc2cccnc2)c1	-5	2	-9	0	0	-7
CN1C(=O)N(C)c2ccc(C=O)c3cccc1c23	86*	-25	6	0	1	12
C[C@@H]1CCCCO[C@@H](CN(C)C(=O)CCC(F)(F)F)[C@@H](C)CN([C@H](C)CO)C(=O)c2cc(NS(=O)(=O)c3cn(C)cn3)ccc2O1	/	/	/	/	/	-3
Cc1c(NC(=O)C(c2ccccc2)c2ccccc2)cccc1C(=O)O	-11	2	-41	0	1	-6
CN(C)C(=O)c1ccc(N=Nc2c(O)c3ccccc3[nH]c2=O)cc1	15	19	-11	0	/	8
O=S(=O)(Cc1ccccc1)NCC[C@H]1CC[C@H](NS(=O)(=O)c2ccccc2)[C@@H](CO)O1	/	/	/	/	/	-11
CC(C)NC(=O)N(C)C[C@@H]1Oc2ccc(NS(=O)(=O)c3cccs3)cc2C(=O)N([C@H](C)CO)C[C@H]1C	/	/	/	/	/	11
O=C(CSc1ncnc2ccccc12)Nc1ccc2c(c1)OCO2	2	65*	-14	0	-6	-37
COc1ccc2oc(C(=O)NCCc3ccccc3)c(C)c2c1	54*	82*	70*	0	/	?
Cc1nnc(SCC(=O)NC23CC4CC(CC(C4)C2)C3)n(N)c1=O	5	97*	85*	0	-3	-13
O=C(/C=C/c1cccc(Cl)c1)c1ccc([N+](=O)[O-])o1	-19	101*	76*	0	/	86*
CO[C@H]1CN(C)C(=O)c2ccc(NC(=O)NC(C)C)cc2OC[C@@H](C)N(Cc2ccc(-c3ccccn3)cc2)C[C@H]1C	/	/	/	/	/	4
Cc1cccc(-c2ccc3[nH]c4c(c3c2)CCN2C[C@@H]([C@H](C)OC(=O)Nc3ccccc3C)[C@@H](N(C)C(=O)Nc3ccccc3C)C[C@@H]42)c1	-11	88*	20	2	/	10
S=c1[nH]nc(C2CCCCC2)n1/N=C/c1ccncc1	48*	82*	14	0	0	21
CC(=O)c1c(C)oc2ccc(NS(=O)(=O)c3ccc(F)cc3C)cc12	10	56*	33	1	-3	-1
O=C(CNC(=O)N1CC(=O)Nc2ccccc21)Nc1ccc(Cl)cc1	-3	-1	-26	0	0	4
O=C(NCc1ccc(Cl)cc1)c1ccc(CSc2nc3ccncc3[nH]2)cc1	-7	25	19	0	2	-6
